Measured values published in the supplement of paper PMC3545927.
The other results are listed elsewhere or left out. The hit rate among all sequences tested is not known here.

Target: furin, P09958
Assay: furin cleavage Z-score vs untreated control; higher = more cleavage, active = 3.5 or more, inactive = 1 or less, 8 variable residues between constant flanks
Outline: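 Furin-free reactions served as the baseline for the cleavage Z-score, which is the log read count lowess-adjusted and scaled by median absolute deviation. Counts came from released DNA, adapter-tagged by PCR and sequenced. Purified furin had cut 8-mer peptides fused to a cDNA oligonucleotide on magnetic beads during 7.5, 15 or 30 min at 1:10 enzyme:substrate.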
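Note: purified furin at 1:10 enzyme:substrate in 50 mM HEPES pH 7.5.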

Chain of furin, P09958 (P09958 whole entry): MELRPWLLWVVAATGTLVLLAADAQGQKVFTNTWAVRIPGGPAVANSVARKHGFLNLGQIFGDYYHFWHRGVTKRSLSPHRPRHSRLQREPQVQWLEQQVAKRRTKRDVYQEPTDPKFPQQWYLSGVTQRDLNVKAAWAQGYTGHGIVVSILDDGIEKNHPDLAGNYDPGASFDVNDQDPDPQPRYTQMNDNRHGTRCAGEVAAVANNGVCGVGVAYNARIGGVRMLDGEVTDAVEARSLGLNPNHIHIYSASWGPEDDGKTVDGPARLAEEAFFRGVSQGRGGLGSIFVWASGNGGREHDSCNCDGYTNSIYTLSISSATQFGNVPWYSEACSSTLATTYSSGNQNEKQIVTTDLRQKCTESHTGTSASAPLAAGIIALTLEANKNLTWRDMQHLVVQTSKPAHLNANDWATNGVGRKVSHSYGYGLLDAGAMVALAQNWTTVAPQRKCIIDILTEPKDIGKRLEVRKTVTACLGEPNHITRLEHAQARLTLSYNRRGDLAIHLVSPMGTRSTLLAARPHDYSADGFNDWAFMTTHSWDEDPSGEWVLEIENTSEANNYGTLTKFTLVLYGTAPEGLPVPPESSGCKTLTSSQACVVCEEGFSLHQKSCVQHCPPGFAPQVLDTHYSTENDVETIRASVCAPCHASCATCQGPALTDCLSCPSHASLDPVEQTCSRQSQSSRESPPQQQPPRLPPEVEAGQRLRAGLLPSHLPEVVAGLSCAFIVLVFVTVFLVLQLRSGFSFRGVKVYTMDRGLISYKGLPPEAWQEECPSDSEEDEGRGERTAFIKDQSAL

Sequence | furin cleavage Z-score (7.5 min) | furin cleavage Z-score (15 min) | furin cleavage Z-score (30 min)
CAMAECSQHLAGNASASA [HC1683] | 0.693 (inactive) | -0.153 (inactive) | 0.354 (inactive)
CAEANAEDVVAGNASASA [HC1366] | 0.916 (inactive) | -1.42 (inactive) | -0.854 (inactive)
CAKHMWNFISAGNASASA [HC1042] | -0.105 (inactive) | -0.376 (inactive) | -0.363 (inactive)
CAITGHRMAWAGNASASA [HC317] | -0.992 (inactive) | -0.446 (inactive) | -1.11 (inactive)
CAPVYCFTPSAGNASASA [HC413] | 0.856 (inactive) | 1.3 | 0.586 (inactive)
CARSKRNIIGAGNASASA [FS-1869] | 6.5 (active) | 8.47 (active) | 8.95 (active)
CARSKRCSCSAGNASASA [FS-2809] | 0.463 (inactive) | -0.402 (inactive) | 1.36
CARSARSPPGAGNASASA [FS-3074] | -0.433 (inactive) | -0.609 (inactive) | -0.311 (inactive)
CARSKRSSSHAGNASASA [FS-2184] | 7.92 (active) | 8.7 (active) | 6.8 (active)
CARSKRDPIIAGNASASA [FS-3206] | -1.19 (inactive) | 0.347 (inactive) | 1.06
CARSPRSPPGAGNASASA [FS-3091] | 2.88 | 4.13 (active) | 4.13 (active)
CARSSRSPPGAGNASASA [FS-3098] | -0.0484 (inactive) | 0.711 (inactive) | 1.37
CARSLREFEEAGNASASA [FS-3087] | -2.22 (inactive) | 0.955 (inactive) | 0.853 (inactive)
CARYPRDVRDAGNASASA [FS-2538] | 8.26 (active) | 9.51 (active) | 6.93 (active)
CARRWREVEEAGNASASA [FS-2803] | -0.554 (inactive) | -1.56 (inactive) | 0.0666 (inactive)
CAVPPRYPRDAGNASASA [FS-311] | 5.8 (active) | 6.12 (active) | 6.06 (active)
CARYPRNVEEAGNASASA [FS-2850] | 4.99 (active) | 7.34 (active) | 7.13 (active)
CARYQRSHDDAGNASASA [FS-2320] | 0.707 (inactive) | -0.328 (inactive) | 0.764 (inactive)
CAATPCSAHLAGNASASA [HC2463] | 0.828 (inactive) | 1.41 | 1.31
CARHADVIPVAGNASASA [HC728] | -2.29 (inactive) | -0.0929 (inactive) | -1.98 (inactive)
CAAEVIAPAVAGNASASA [HC1032] | -0.225 (inactive) | -0.402 (inactive) | -0.162 (inactive)
CAVVCCSWSYAGNASASA [HC2048] | -1.44 (inactive) | -0.879 (inactive) | -0.0857 (inactive)
CAILWRLKRQAGNASASA [FS-1215] | 10.9 (active) | 9.84 (active) | 7.41 (active)

Sequence | furin cleavage Z-score (7.5 min) | furin cleavage Z-score (15 min) | furin cleavage Z-score (30 min)
CANDSRLKRQAGNASASA [FS-1038] | 6.07 (active) | 5.6 (active) | 6.15 (active)
CANDSRHLRNAGNASASA [FS-1647] | 0.543 (inactive) | 0.626 (inactive) | 1.57
CALNKSFRRAAGNASASA [FS-354] | 0.697 (inactive) | -0.445 (inactive) | 1.37
CAVVCRSMSYAGNASASA [HC90] | 1.85 | 0.752 (inactive) | 0.571 (inactive)
CAFRARQIRYAGNASASA [FS-419] | 2.8 | 5.19 (active) | 2.15
CAFRARFRRLAGNASASA [FS-526] | 10.4 (active) | 12.1 (active) | 9.87 (active)
CAFSHRQVRYAGNASASA [FS-929] | 0.403 (inactive) | 1.8 | 2.61
CANRARFRRAAGNASASA [FS-64] | 8.77 (active) | 9.51 (active) | 7.84 (active)
CADCTTPCSGAGNASASA [HC1951] | 0.95 (inactive) | 0.00642 (inactive) | 1.2
CAMEECSQVLAGNASASA [HC1750] | 1.44 | -0.739 (inactive) | 1.26
CAVPYFVRVQAGNASASA [HC615] | -1.87 (inactive) | 0.165 (inactive) | -0.325 (inactive)
CALPYLVAYQAGNASASA [HC952] | 0.718 (inactive) | -1.65 (inactive) | -1.41 (inactive)
CALPKRVRRQAGNASASA [FS-1029] | 11.3 (active) | 12.3 (active) | 8.74 (active)
CACSTRVRRQAGNASASA [FS-120] | 11 (active) | 8.81 (active) | 7.5 (active)
CAVPERCRRQAGNASASA [FS-1580] | 6.62 (active) | 9.1 (active) | 6.98 (active)
CAFLTRVEAQAGNASASA [HC585] | -0.981 (inactive) | 1.44 | -1 (inactive)
CAVGDLCGSVAGNASASA [HC299] | -0.438 (inactive) | -0.375 (inactive) | 1.2
CATTPCSPSWAGNASASA [HC1899] | 0.637 (inactive) | 0.489 (inactive) | -0.787 (inactive)
CAPEFFTELDAGNASASA [HC1220] | -0.864 (inactive) | -0.533 (inactive) | -1.32 (inactive)
CAFVQRVFRDAGNASASA [FS-776] | -0.109 (inactive) | -0.244 (inactive) | 0.515 (inactive)
CAAVQRVPRDAGNASASA [FS-1312] | 6.89 (active) | 6.58 (active) | 5.33 (active)
CAQRQPFPRDAGNASASA [FS-951] | 0.0863 (inactive) | 0.099 (inactive) | -1.03 (inactive)
CALQERVPRDAGNASASA [FS-1366] | 7.28 (active) | 7.82 (active) | 7.62 (active)
